# Assay results as given in ChEMBL document CHEMBL3988442, “University of Dundee, Small-Polar-MMV Screening Library” (2021).
# For some of these results: Measured potencies and affinities stand elsewhere.
# Key:
# Parameters in all cases: scale not given: direction of the effect not stated beside the values
# [1] = molecular target: Protein translocase subunit SecA (Escherichia coli (strain K12)) (UniProt P10408); assay: Assay to Identify E. coli SecA ATPase Inhibitors; type: functional; details: 30 µM
# Sequence of Protein translocase subunit SecA (Escherichia coli (strain K12)) (P10408 whole entry): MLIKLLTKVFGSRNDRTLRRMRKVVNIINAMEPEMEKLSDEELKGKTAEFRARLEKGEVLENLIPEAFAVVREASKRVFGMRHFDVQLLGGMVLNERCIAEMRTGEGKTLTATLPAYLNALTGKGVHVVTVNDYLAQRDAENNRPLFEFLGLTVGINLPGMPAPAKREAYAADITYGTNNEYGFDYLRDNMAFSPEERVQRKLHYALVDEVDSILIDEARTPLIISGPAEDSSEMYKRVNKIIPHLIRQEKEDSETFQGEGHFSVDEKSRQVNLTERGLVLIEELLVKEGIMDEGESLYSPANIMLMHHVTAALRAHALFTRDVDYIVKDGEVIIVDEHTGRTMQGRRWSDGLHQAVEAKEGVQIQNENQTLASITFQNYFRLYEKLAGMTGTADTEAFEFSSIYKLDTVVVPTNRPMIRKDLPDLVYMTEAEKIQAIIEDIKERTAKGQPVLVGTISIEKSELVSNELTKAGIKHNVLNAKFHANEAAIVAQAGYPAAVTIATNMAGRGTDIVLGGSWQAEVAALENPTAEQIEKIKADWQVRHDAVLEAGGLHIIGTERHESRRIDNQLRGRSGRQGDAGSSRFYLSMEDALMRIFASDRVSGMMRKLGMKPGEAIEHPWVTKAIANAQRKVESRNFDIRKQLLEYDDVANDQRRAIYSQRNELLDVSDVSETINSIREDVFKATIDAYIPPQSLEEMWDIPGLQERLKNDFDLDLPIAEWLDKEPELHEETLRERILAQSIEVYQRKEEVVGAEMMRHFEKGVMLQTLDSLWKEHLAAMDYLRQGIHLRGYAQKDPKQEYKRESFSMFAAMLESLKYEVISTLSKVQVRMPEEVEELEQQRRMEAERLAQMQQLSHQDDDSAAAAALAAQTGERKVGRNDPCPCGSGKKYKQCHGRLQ
# [2] = molecular target: T1, Ubiquitin-activating enzyme e1, putative (Leishmania donovani (strain BPK282A1)) (UniProt E9BSI1); assay: Leishmania donovani Ubiquitin Activating Enzyme (LdE1); type: functional; details: 30 µM
# T1 sequence (whole entry): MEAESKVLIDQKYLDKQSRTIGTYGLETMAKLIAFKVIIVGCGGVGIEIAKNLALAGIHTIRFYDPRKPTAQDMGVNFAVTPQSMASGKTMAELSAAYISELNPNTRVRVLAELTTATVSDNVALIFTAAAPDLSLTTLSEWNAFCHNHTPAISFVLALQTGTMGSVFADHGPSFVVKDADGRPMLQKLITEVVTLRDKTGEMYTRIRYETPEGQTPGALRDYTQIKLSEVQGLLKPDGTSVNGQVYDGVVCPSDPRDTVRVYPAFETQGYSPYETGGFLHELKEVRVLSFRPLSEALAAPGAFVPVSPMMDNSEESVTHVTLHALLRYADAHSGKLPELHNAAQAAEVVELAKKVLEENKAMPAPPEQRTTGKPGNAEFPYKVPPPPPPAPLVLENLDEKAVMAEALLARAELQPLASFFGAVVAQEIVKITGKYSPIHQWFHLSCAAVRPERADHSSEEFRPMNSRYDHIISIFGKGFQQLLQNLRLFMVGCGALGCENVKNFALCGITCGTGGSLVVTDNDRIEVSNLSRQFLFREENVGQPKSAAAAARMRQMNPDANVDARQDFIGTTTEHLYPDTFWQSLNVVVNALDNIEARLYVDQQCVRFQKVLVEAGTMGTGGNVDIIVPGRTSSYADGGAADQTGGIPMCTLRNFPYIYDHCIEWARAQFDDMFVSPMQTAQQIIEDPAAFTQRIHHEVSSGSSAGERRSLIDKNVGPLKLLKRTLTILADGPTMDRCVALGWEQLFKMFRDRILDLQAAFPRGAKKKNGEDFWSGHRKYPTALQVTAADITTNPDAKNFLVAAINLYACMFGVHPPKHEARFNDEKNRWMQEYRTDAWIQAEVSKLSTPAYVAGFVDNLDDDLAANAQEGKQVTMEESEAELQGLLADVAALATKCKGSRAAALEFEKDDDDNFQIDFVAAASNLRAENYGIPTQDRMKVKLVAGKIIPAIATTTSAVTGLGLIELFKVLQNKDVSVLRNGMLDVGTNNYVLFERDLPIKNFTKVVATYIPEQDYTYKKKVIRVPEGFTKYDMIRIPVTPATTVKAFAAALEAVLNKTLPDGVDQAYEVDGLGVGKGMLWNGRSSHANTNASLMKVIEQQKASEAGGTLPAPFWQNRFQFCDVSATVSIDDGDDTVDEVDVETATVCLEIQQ
# [3] = molecular target: AMP-activated protein kinase, AMPK (Homo sapiens) (UniProt P54646+O43741+P54619+Q9UGJ0+Q9Y478+Q13131+Q9UGI9); assay: AMP-dependent Kinase enzyme assay. An in vitro enzyme assay that detects ADP turnover that is directly proportional to AMPK activity. This uses naive AMPK that is activated during the assay with MK-8722; type: functional; details: 30 µM
# [4] = molecular target: Sialic acid-binding Ig-like lectin 9 (Homo sapiens) (UniProt Q9Y336); assay: Hs-Siglec9 ALPHAscreen SOP 20170721; details: 10 µM
# Sequence of Sialic acid-binding Ig-like lectin 9 (Homo sapiens) (Q9Y336 whole entry): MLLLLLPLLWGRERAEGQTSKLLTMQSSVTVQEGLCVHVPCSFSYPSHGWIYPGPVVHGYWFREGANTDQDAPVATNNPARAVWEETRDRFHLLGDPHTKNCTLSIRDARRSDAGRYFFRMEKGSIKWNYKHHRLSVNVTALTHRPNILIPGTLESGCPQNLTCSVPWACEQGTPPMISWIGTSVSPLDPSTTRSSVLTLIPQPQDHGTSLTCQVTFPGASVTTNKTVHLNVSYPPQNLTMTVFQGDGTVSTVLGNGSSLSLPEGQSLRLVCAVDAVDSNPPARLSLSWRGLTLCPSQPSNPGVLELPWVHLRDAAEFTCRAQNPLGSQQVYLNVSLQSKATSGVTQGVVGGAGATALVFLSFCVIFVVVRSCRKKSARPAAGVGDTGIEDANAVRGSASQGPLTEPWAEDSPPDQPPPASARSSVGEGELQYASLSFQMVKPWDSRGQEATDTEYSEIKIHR
# Trypanosoma cruzi = assay: Trypanosoma cruzi phosphomannomutase and mannose-1-phosphate guanylyltransferase assay; type: functional; details: 10 µM
# [5] = molecular target: T2, Arginase-2, mitochondrial (Homo sapiens) (UniProt P78540); assay: in vitro enzyme assay to detect the production of urea directly proportional to the activity of Arginase II; type: functional; details: 33.3 µM; note: in the data most compounds retested in dose-response had high values
# T2 sequence (whole entry): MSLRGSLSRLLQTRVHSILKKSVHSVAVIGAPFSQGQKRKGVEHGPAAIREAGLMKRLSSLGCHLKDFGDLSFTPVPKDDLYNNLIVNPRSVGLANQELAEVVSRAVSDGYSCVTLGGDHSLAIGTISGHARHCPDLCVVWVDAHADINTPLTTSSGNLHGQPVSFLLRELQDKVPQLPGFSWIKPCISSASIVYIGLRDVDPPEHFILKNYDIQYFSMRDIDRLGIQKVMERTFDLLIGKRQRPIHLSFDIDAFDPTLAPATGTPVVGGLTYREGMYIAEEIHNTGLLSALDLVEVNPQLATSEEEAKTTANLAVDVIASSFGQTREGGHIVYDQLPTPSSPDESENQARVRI
# [6] = molecular target: T3, Proteasome subunit beta (Trypanosoma cruzi) (UniProt O96673); assay: Trypanosoma cruzi proteasome chymotrypsin-like activity (TcProtChymo) assay.; note: in the data most compounds retested in dose-response had high values; type: functional; details: 9.37 µM
# T3 sequence (whole entry): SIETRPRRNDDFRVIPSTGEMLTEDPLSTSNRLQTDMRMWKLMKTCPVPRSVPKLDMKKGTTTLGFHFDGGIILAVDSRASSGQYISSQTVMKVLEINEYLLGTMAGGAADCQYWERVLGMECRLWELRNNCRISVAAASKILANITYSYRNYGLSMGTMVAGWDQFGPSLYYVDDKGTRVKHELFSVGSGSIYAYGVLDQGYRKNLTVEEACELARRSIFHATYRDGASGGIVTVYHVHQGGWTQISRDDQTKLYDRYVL
# Homo sapiens = organism: Homo sapiens; assay: To identify inhibition of the IFN signalling (Jak-Stat) pathway via expression of an eGFP reporter gene under the control of an IFN-stimulated response element (ISRE) containing MxA promoter.; type: functional; details: 30 µM
# [7] = molecular target: T4, Tyrosyl-tRNA synthetase, putative (Trypanosoma cruzi (strain CL Brener)) (UniProt Q4DSP6); assay: Trypanosoma cruzi tyrosyl tRNA synthetase (TcYRS) _High Tyrosine SOP; type: functional; details: 30 µM; note: in the data most compounds retested in dose-response had high values
# T4 sequence (whole entry): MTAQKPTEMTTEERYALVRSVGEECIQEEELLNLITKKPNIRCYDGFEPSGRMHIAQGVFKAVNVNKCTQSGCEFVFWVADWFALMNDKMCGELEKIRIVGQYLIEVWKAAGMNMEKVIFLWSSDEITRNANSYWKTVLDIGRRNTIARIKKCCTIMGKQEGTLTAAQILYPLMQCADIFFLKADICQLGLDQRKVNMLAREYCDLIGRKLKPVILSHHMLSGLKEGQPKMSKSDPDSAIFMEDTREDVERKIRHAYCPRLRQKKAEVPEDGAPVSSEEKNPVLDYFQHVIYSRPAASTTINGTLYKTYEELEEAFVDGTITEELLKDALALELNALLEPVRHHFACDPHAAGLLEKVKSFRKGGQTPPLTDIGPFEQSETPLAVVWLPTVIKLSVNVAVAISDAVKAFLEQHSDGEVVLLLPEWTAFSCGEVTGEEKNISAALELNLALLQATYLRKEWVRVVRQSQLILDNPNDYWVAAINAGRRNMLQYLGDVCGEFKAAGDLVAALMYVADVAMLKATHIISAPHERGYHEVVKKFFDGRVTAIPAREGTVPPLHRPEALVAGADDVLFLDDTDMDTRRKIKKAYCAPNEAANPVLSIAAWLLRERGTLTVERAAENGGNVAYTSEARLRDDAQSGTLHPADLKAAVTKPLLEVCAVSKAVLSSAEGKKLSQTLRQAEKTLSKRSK
# [8] = molecular target: T4, Tyrosyl-tRNA synthetase, putative (Trypanosoma cruzi (strain CL Brener)); assay: Trypanosoma cruzi tyrosyl tRNA synthetase (TcYRS) SOP; type: functional; details: 30 µM
# [9] = molecular target: Chromo domain-containing protein 1 (Saccharomyces cerevisiae (strain ATCC 204508 / S288c) (Baker's yeast)) (UniProt P32657); assay: ScCHD-1 Enzyme Inhibition Assay; type: functional; details: 30 µM; note: in the data most compounds retested in dose-response had high values
# Sequence of Chromo domain-containing protein 1 (Saccharomyces cerevisiae (strain ATCC 204508 / S288c) (Baker's yeast)) (P32657 whole entry, the tested form may be a part): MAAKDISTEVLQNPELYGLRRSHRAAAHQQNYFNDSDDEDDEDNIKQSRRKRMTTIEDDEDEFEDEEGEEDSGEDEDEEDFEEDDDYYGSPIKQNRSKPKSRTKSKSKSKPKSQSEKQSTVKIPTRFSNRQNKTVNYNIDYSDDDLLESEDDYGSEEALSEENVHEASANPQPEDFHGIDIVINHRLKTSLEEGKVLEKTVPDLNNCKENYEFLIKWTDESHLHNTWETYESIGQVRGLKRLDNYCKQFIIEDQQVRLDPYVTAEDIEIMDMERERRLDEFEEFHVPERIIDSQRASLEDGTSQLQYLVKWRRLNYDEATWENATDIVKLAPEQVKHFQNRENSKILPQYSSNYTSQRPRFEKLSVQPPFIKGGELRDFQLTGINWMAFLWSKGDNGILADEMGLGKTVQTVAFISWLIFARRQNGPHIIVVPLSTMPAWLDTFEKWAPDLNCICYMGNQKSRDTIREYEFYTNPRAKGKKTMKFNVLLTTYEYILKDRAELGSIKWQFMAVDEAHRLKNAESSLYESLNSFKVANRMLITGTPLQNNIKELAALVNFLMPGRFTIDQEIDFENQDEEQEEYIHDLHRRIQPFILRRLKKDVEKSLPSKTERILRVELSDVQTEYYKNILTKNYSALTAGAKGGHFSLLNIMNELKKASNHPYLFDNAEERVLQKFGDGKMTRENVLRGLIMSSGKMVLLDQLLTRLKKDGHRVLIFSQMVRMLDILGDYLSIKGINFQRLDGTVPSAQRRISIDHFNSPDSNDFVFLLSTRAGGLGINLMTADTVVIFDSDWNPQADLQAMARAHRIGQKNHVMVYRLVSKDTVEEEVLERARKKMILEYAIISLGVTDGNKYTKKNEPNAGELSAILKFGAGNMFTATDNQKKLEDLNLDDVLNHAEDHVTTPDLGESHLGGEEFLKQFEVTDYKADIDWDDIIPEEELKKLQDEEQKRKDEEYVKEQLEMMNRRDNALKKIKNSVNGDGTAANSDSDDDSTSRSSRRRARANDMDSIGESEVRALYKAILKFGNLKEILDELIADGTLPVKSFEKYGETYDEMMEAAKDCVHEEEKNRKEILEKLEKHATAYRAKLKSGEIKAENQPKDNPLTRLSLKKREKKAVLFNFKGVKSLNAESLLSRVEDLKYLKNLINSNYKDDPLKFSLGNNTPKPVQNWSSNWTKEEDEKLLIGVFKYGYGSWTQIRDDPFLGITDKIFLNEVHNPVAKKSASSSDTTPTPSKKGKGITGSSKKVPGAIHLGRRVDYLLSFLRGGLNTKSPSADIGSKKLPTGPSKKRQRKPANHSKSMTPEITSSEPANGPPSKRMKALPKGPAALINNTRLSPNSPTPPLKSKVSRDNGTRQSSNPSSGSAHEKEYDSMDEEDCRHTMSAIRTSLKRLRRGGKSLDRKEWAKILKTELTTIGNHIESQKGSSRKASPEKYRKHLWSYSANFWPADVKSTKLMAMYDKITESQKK
Structure (SMILES),Percent Effect [1] [%],Percent Effect [2] [%],Percent Effect [3] [%],Percent Effect [4] [%],Percent Effect (Trypanosoma cruzi) [%],Percent Effect [5] [%],Percent Effect [6] [%],Percent Effect (Homo sapiens) [%],Percent Effect [7] [%],Percent Effect [8] [%],Percent Effect [9] [%]
O=C(c1cnoc1)N1CCC[C@]2(C[C@H](Oc3ncccc3F)CO2)C1,-4.36,-30.1,-3.76,25,9.72,-5.59,11.7,9.74,4.17,8.64,-3.75
Cc1ccsc1C(=O)N1CC(C(=O)NCC2CC2)C2(CCOCC2)C1 (stereo not given),-6.49,7.79,87.3,-3.49,-9.57,1.94,8.36,27.5,0,-3.85,-7.68
O=C(O)[C@]12CCCN(Cc3ccccc3)C[C@H]1CN(c1ncccn1)C2,-4.2,5.33,7.47,-4.2,0.386,-39.2,9.91,-24.8,4.17,12.5,-8.27
O=C(O)[C@@H]1CN(C(=O)c2ccc3[nH]nnc3c2)C[C@H]1c1cccc(F)c1,-4.68,11,-5.72,8.16,6.94,-3.99,12.6,3.52,4.17,8.64,-2.47
COc1ccc(C(=O)N2Cc3c(Cn4ccnc4)nn(C)c3C2)cc1,-2.78,8,5.76,-5.42,3.15,-1.63,12.1,7.14,5.32,11.5,-3.95
O=C(c1cccnc1)N1CCCC2(CCN(c3ccsc3)C2=O)C1 (stereo not given),-2.21,10.4,15.5,-9.57,-8.19,11,20.9,9.28,-7.41,1.28,-9.17
c1cnc2c(c1)cc([C@H]1CCCO1)n2CCN1CCCCC1,4.1,9.46,12,-7.44,-7.91,-0.232,9.52,7.5,2.15,3.9,-12.4
CNc1cc(C)nc(C2CN(Cc3cc[nH]n3)CCO2)c1 (stereo not given),-2.72,1.35,11.4,-2.27,-7.51,-6.26,-0.156,-17.5,0,3.9,-10.1
Cc1nc2ccnn2c(C)c1CCC(=O)N1CCN(C2CC2)CC1,-4.83,18.4,9.42,-13.6,-7.38,0.719,10.9,7.93,4.43,13.6,-7.28
O=C(NCC(O)c1ccccc1Cl)c1cccc(-n2cnnn2)c1 (stereo not given),-1.49,11,-3.34,14.3,1.18,1.36,14.2,24.8,3.23,7.5,98.6
CC(C)c1nc(C2CCCN2CC(=O)N2CCc3ccccc32)no1 (stereo not given),-3.88,-7.89,5.96,5.77,-2.82,-1.15,-2.51,-0.0405,-3.43,-4.88,6.73
COC(=O)c1ccoc1COC(=O)CCc1ccc(OC)c(OC)c1,-0.0167,-5.26,11.1,1.57,-3.99,0,13.7,-9.69,0,-20.8,1.64
O=C([C@H]1C[C@H]2OCC[C@H]2N(C(=O)C2CCOCC2)C1)N1CCCCO1,-5.69,13.3,-3.93,1.16,1.93,-50.4,2.73,-17.9,9.38,22.5,-6.17
CN1N=C(C(=O)N2CCCC(CCc3c(F)cccc3F)C2)CCC1=O (stereo not given),-4.37,2.7,0.625,7.41,1.74,0,1.21,4.11,3.7,7.32,-1.23
Cc1cc(CN2CCN(C(=O)c3sccc3C(C)C)CC2)no1,-1.68,2.6,4.01,0.935,4.41,4.84,1.86,5.54,2.86,7.06,-3.8
O=C(Cn1ccc2ccc(Br)cc21)NC[C@@H]1CCCN2CCCC[C@H]12,-9.26,-4,0.939,-2.99,-5.5,-12.8,2.03,7.57,0,-56.4,-8.03
Cc1ccc(CC(=O)N2CCOC(c3nc(C(C)(C)C)n[nH]3)C2)cn1 (stereo not given),-3.58,12.5,-9.66,13.3,4.76,-0.442,7.72,2.71,3.16,5.13,-2.81
CCc1nc(C2CCCN2CC(=O)Nc2nncs2)no1 (stereo not given),-3.67,5.2,-3.54,12.8,3.37,-3.2,2.53,12.1,10.7,21.9,-9.06
CCN(C(=O)COC)C(c1cccnc1)c1ccc2c(c1)CCO2 (stereo not given),2.93,2.74,0.259,5.98,-8.13,-1.2,19.8,5.88,9.38,11.1,-1.24
Cn1cc(CN2CCN(Cc3nccn3C)CC2)cn1,1.49,10.8,7.76,-5.51,-8.31,-1.24,7.12,43.3,0,1.24,-4.77
